Most compounds without a hit are left out; they make up all but 2.1% or so of the library.
FUS yeast rescue – qHTS for Suppressors of FUS Proteinopathy: Primary screen using FUS-linked yeast assay. S. cerevisiae FUS-expressing, growth rescue, OD600, 24 h. Potency, µM (top dose mostly 76.6 µM), actives largely listed as activators. 0.24% of 390,000 active. AID 1347120, 2019;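 note: plate controls were DMSO vehicle for no effect and reference control for full effect; nearly all actives have a fitted effect of over 55% in size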
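S. cerevisiae expressing FUS from galactose induction served as the toxicity model. Growth after 24hr at 30C, read as absorbance at 600 nm, indicates suppression of toxicity; compounds dosed at several concentrations.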
aSyn rescue – qHTS of alpha-syn Inhibitors. Potency, µM (series often up to 46.1 µM), inactives show top-dose growth rescue (activation), most hits filed as activators. AID 652106, 2013. 0.14% of 370,000 active. Yeast expressing alpha-synuclein, growth rescue, BacTiter-Glo, 24 h; note: % of control where 0% means no effect; nearly all actives have a fitted effect of over 65% in size
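Galactose-induced alpha-syn yeast (OD600=0.02, raffinose-pregrown) + pinned cpd, 24 hr, 30 deg C; growth by BacTiter-Glo luminescence. Growth restoration scores as activation.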
Abeta rescue – qHTS for compounds that reverse cellular toxicity of Amyloid beta (A-beta) peptide in yeast: Primary Screen. AID 1347071, 2019. 0.063% of 410,000 active. yeast expressing A-beta42, growth rescue, OD600, 48 h; response scale: 0% DMSO, 100% iron-clioquinol control. Potency, µM (highest dose often 46.1 µM), most hits filed as activators; note: nearly all actives have a fitted effect of over 55% in size
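Growth rescue measured by 600 nm absorbance after 48 h yeast culture at 30 C with compound. Values normalized between DMSO and an equimolar ferric chloride plus clioquinol control.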
TDP-43 yeast inh – qHTS of TDP-43 Inhibitors. Potency, µM (titrated, usually from 46.1 µM), inactives show at the highest dose growth rescue (activation), most hits filed as activators. AID 652104, 2013. TDP-43 expressing yeast growth rescue, BacTiter-Glo, 24 h. 1.8% of 410,000 active; note: % of control where 0% means no effect; nearly all actives have a fitted effect of over 50% in size
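Cell-based yeast growth screen: TDP-43 expression induced in galactose, inoculum OD600=0.02 after raffinose pregrowth to mid-log. Read-out BacTiter-Glo luminescence at 24 hr, 30 deg C; inhibition of toxicity seen as signal increase.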
* marks the source's active call; other numbers are inactive results; ! = not active in a repeat. Calls come from the whole dose curve; as a rule, active = well fitted curve in the direction sought with a large enough effect; inconclusive = small, poorly fitted or top-dose-only effect, or another doubt; inactive = no such curve, though single readings can be large; an effect the other way counts as inactive or inconclusive. Potency is the fitted concentration of half-maximal effect.

What do the screens show for `CCOC(=O)[C@]12CCCC=C1N(Cc1ccccc1)C(=O)[C@H](CC(=O)NCC13CC4CC(CC(C4)C1)C3)C2`?
FUS yeast rescue: 13µM*; aSyn rescue: 6%; Abeta rescue: inactive; TDP-43 yeast inh: -5%

What do the screens show for `CCCCN(CCCC)S(=O)(=O)c1ccc(NC(=O)c2cccs2)cc1`?
FUS yeast rescue: 2µM*; aSyn rescue: -3%; Abeta rescue: inactive; TDP-43 yeast inh: -29%

What do the screens show for `CCC(Sc1nc2ccsc2c(=O)n1Cc1ccc(C(=O)O)cc1)C(=O)Nc1ccc(Cl)cc1` (stereo unspecified)?
FUS yeast rescue: 35µM*; aSyn rescue: -3%; Abeta rescue: inactive; TDP-43 yeast inh: 21%

How did CCOC(=O)[C@]12CCCC=C1N(CCCOC)C(=O)[C@@H]2CC(=O)N1CCCCC1 do in these assays?
FUS yeast rescue: inactive

How did Clc1ccccc1-c1nn2c(-c3ccncc3)nnc2s1 do in these assays?
FUS yeast rescue: inactive; aSyn rescue: -14%; Abeta rescue: inactive; TDP-43 yeast inh: 16%

How did COc1cccc(CNS(=O)(=O)c2cc3[nH]c(=O)c(=O)[nH]c3cc2C)c1 do in these assays?
FUS yeast rescue: inactive; Abeta rescue: inactive; TDP-43 yeast inh: 20%

What do the screens show for `CCn1c(SC(C)C(=O)Nc2ccc(C)cc2)nnc1-c1ccccc1` (stereo unspecified)?
aSyn rescue: 1%

What do the screens show for `COc1ccc(CNC(=O)c2ccc(-c3nc(CS(=O)c4ccc(C)cc4)c(C)o3)cc2)cc1` (stereo unspecified)?
FUS yeast rescue: 25µM*; Abeta rescue: inactive; TDP-43 yeast inh: -27%

Results for COc1cc(OC)cc(C(=O)NCCc2csc(-c3ccc(C(F)(F)F)cc3)n2)c1 ?
FUS yeast rescue: inactive; Abeta rescue: inactive; TDP-43 yeast inh: 18µM*

Results for COc1ccc(/C(N)=N/OC(=O)C2CCCCC2)cc1OC ?
FUS yeast rescue: inactive; aSyn rescue: -2%; Abeta rescue: inactive; TDP-43 yeast inh: 17%

Results for Cc1cc2n(n1)C(c1ccc3c(c1)OCO3)Nc1c(C)cccc1-2 (stereo unspecified) ?
FUS yeast rescue: inactive; Abeta rescue: inactive; TDP-43 yeast inh: -15%

What do the screens show for `COc1ccc(CN(C(=O)c2ccc(-c3ccccc3)[nH]2)C(C(=O)NCC2CCCO2)c2ccc(C)o2)cc1` (stereo unspecified)?
aSyn rescue: 27%; Abeta rescue: inactive; TDP-43 yeast inh: 11µM*

How did Cc1ccc(Cl)c2sc(NC(=O)C3=COCCO3)nc12 do in these assays?
FUS yeast rescue: inactive; aSyn rescue: -7%; Abeta rescue: inactive; TDP-43 yeast inh: 11µM*

What do the screens show for `CCC(C)Sc1ccc(-c2nc3ccccn3c2NCc2ccccc2)cc1OC` (stereo unspecified)?
FUS yeast rescue: inactive; aSyn rescue: -47%; Abeta rescue: inactive; TDP-43 yeast inh: -88%

How did CCOC(=O)c1[nH]c2ccccc2c1NC(=O)c1cc(Cl)ccc1Cl do in these assays?
FUS yeast rescue: inactive; Abeta rescue: inactive; TDP-43 yeast inh: 3%

What do the screens show for `COc1ccc(Nc2ccc(C(=O)O)cc2[N+](=O)[O-])cc1`?
FUS yeast rescue: inactive; aSyn rescue: 4%; Abeta rescue: inactive; TDP-43 yeast inh: inconclusive

How did CCOC(=O)c1c(NC(C)=O)sc2c(O)cccc12 do in these assays?
FUS yeast rescue: inactive; Abeta rescue: inactive; TDP-43 yeast inh: 2%

How did COc1cc2c(cc1OC)/C(=C/C(=O)c1ccc(F)cc1)NCC2 do in these assays?
FUS yeast rescue: inactive; aSyn rescue: 6%; Abeta rescue: inactive; TDP-43 yeast inh: 10µM*

Results for CC1(C)CCC[C@@]2(C)CC=C(C(=O)O)[C@@H]3C[C@]312 ?
FUS yeast rescue: inactive; aSyn rescue: inconclusive; Abeta rescue: inactive; TDP-43 yeast inh: 11µM*

How did COCc1c(C(=O)N2CCN(S(=O)(=O)c3ccccc3Cl)CC2)oc2ccccc12 do in these assays?
FUS yeast rescue: inactive; aSyn rescue: 4%; Abeta rescue: inactive; TDP-43 yeast inh: 11µM*

How did Cc1c(Cl)cccc1Nc1nc(N)nc(CSc2ncccn2)n1 do in these assays?
FUS yeast rescue: inactive; aSyn rescue: 3%; Abeta rescue: inactive; TDP-43 yeast inh: 28%

How did CCCCNC[C@@]12CO[C@H](c3ccc(Cl)cc3)N1[C@@H](c1ccc(Cl)cc1)SC2 do in these assays?
FUS yeast rescue: inactive

How did COc1ccccc1NC(=O)Nc1nc(CC(=O)N2CCN(c3ccccc3)CC2)cs1 do in these assays?
FUS yeast rescue: inconclusive; aSyn rescue: 4.5µM*; Abeta rescue: inactive; TDP-43 yeast inh: 0%

Assay outcomes deposited in PubChem BioAssay by National Center for Advancing Translational Sciences (NCATS).
